Laboratory results taken from ChEMBL document CHEMBL1157539, “Thousands of chemical starting points for antimalarial lead identification” (Nature, 2010).

Each molecule was assayed on Plasmodium falciparum (assay: GSK_TCMDC: Inhibition of Plasmodium falciparum 3D7 in whole red blood cells, using parasite LDH activity as an index of growth. Test compounds present at 2uM).
Format: functional

**Q.** For Cc1cccc2nc(-c3ccc(-c4cccc(CN5CCC(C(N)=O)CC5)c4)s3)[nH]c12.O=C(O)C(F)(F)F, which Inhibition is on record?
**A.** Its Inhibition is 86%.

**Q.** For CNC(=O)C(NC(=O)c1ccccc1C(=O)OC)c1ccccc1 (stereo not given), which Inhibition is on record?
**A.** Its Inhibition is 96%.

**Q.** Which Inhibition does the source give for CN1CCN(c2cccc(Nc3nccc(NCC(O)c4ccccc4)n3)c2)CC1 (stereo not given) here?
**A.** Its Inhibition is 100%.

**Q.** Br.CC1(C)NC(N)=NC(=N)N1OCCCOc1cccc(Cl)c1 was tested. Which Inhibition did it give?
**A.** The Inhibition was 95%.

**Q.** Which Inhibition does the source give for Cc1noc(C)c1-c1cccc(CNCc2ccc(-c3cccc(-c4nc5cc(F)ccc5[nH]4)c3)cc2)c1.O=C(O)C(F)(F)F here?
**A.** The Inhibition was 100%.

**Q.** O=C(/C=C/c1ccc(Cl)cc1)NCCCCCN1CCCN(C(=O)Nc2ccc(F)c(Cl)c2)CC1 was tested. Which Inhibition did it give?
**A.** The Inhibition was 94%.

**Q.** For CCc1c(C)nc(-n2nc(C)cc2NC(=O)C2c3ccccc3Oc3ccccc32)[nH]c1=O, which Inhibition is on record?
**A.** Its Inhibition is 89%.

**Q.** Which Inhibition does the source give for C=CCc1cc(SC)ccc1Oc1ccc(N)cc1.Cl here?
**A.** The Inhibition was 96%.

**Q.** Which Inhibition does the source give for CCCCCCCN(Cc1ccc(OC(C)(C)C(=O)OCC)cc1)C(=O)Nc1ccccc1OC(F)(F)F here?
**A.** Its Inhibition is 95%.

**Q.** How did the Inhibition turn out when CC1(C)CCCC(=Cc2ccc(Br)cc2)C1(O)Cn1ccnc1 (stereo not given) was run?
**A.** The Inhibition was 99%.

**Q.** For COc1ccc2nc(-c3ccc(C(=O)NCCCN4CCN(c5cc(Cl)ccc5OC)CC4)cc3OC)[nH]c2c1, which Inhibition is on record?
**A.** The Inhibition was 100%.

**Q.** With O=C(O)C(F)(F)F.OCC1CCN(Cc2ccc(-c3ccc(-c4nc5cc(F)ccc5[nH]4)s3)cc2)CC1 as the molecule, how does the Inhibition read?
**A.** Its Inhibition is 100%.

**Q.** How did the Inhibition turn out when CC(=O)Nc1cc(C(=O)Nc2cccc(-c3cccc(-c4nc5cc(C(F)(F)F)ccc5[nH]4)c3)c2)ccc1C was run?
**A.** The Inhibition was 97%.

**Q.** Cc1noc(C)c1-c1ccc(C(=C2CCCCCC2)c2ccc(O)cc2)cc1 was tested. Which Inhibition did it give?
**A.** The Inhibition was 100%.

**Q.** COc1cc(OC)cc(C(=O)Nc2cccc(-c3cn4ccc(C)cc4n3)c2)c1 was tested. Which Inhibition did it give?
**A.** Its Inhibition is 86%.

**Q.** Which Inhibition does the source give for N=C(NCc1ccc(O)cc1)Nc1nc(-c2ccc(OCCCn3ccnc3)cc2)cs1 here?
**A.** The Inhibition was 100%.

**Q.** COc1ccc(CNC2Cc3ccccc3C2)cc1-c1ccc(S(=O)(=O)NCCc2ccccn2)s1.O=C(O)C(F)(F)F was tested. Which Inhibition did it give?
**A.** The Inhibition was 92%.

**Q.** Which Inhibition does the source give for Cc1cccc2nc(-c3cccc(-c4cccc(NC(=O)Nc5ccc(Cl)c(Cl)c5)c4)c3)[nH]c12 here?
**A.** Its Inhibition is 100%.

**Q.** With Cc1cc(C)n(Cc2ccc(C(=O)NCC3CCCCC3)cc2)n1 as the molecule, how does the Inhibition read?
**A.** Its Inhibition is 95%.

**Q.** Cc1ccc(CN2CCN(c3cc4c(cc3Cl)CCN4C(=O)Cc3ccc(NC(=O)c4ccc(C(F)(F)F)cc4)cc3)CC2)cc1 was tested. Which Inhibition did it give?
**A.** Its Inhibition is 88%.

**Q.** For N.Nc1nc2c(ncn2COC2COP(=O)(O)OC2)c(=O)[nH]1 (stereo not given), which Inhibition is on record?
**A.** Its Inhibition is 81%.

**Q.** How did the Inhibition turn out when Cn1nccc1C(=O)NCCNCc1ccc(-c2cccc(-c3nc4cc(F)ccc4[nH]3)c2)cc1.O=C(O)C(F)(F)F was run?
**A.** The Inhibition was 100%.

**Q.** With O=C(Nc1ccc(-c2cccc(-c3nc4cc(C(F)(F)F)ccc4[nH]3)c2)cc1)c1cccnc1 as the molecule, how does the Inhibition read?
**A.** Its Inhibition is 100%.

**Q.** With COC(=O)c1cccc(NC(=O)NC2CCN(c3ccnc(Nc4ccc(F)cc4)n3)C2)c1 (stereo not given) as the molecule, how does the Inhibition read?
**A.** The Inhibition was 100%.

**Q.** COc1ccc2[nH]ccc(=NN=Cc3ccc(N(C)C)cc3)c2c1 was tested. Which Inhibition did it give?
**A.** The Inhibition was 100%.
